Data taken from the supplement of paper PMC7380943.
Where a name gives a salt, the structure may show the parent alone. ± gives the standard deviation of the averaged measurements.

What was measured:
[1] = test system: CLZ3 (HCA2 human fibroblast dual HR-NHEJ reporter); experiment: NHEJ repair efficiency (GFP+ cells) relative to control (log10 fold); higher = more non-homologous end joining; conditions: 5 µM; doxycycline 0.5 ug/mL
[2] = test system: CLZ3 (HCA2 human fibroblast dual HR-NHEJ reporter); experiment: HR repair efficiency (tdTomato+ cells) relative to control (log10 fold); higher = more homologous recombination; conditions: 5 µM; doxycycline 0.5 ug/mL
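Wherever HR repair efficiency (tdTomato+ cells) relative to control is given: compound given one day before doxycycline, which switches on I-SceI endonuclease expression to create double-strand breaks within the integrated reporter.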
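Wherever NHEJ repair efficiency (GFP+ cells) relative to control is given: compound given one day ahead of doxycycline, which switches on I-SceI endonuclease to cut the chromosomally integrated reporter and create DSBs.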

| Compound | NHEJ repair efficiency (log10) [1] | HR repair efficiency (log10) [2] |
| --- | --- | --- |
| CC1(C)CC[C@]2(C(=O)O)CC[C@]3(C)C(=CC[C@@H]4[C@@]5(C)C[C@@H](O)[C@H](O)C(C)(C)[C@@H]5CC[C@]43C)[C@@H]2C1 [Maslinic Acid] | -0.0568 | -0.0914 |
| O=C(O)Cc1c(C=CC(=O)OC(Cc2ccc(O)c(O)c2)C(=O)O)ccc(O)c1O (stereo unspecified) [Salvianolic Acid D] | -0.0658 | 0.105 |
| O=C(/C=C/c1ccc(O)c(O)c1)O[C@@H]1C[C@](OC(=O)/C=C/c2ccc(O)c(O)c2)(C(=O)O)C[C@@H](O)[C@H]1O [1,3-Di-O-Caffeoylquinic Acid] | -0.263 | -0.0833 |
| COc1ccc(C[C@H]2COC(=O)[C@@H]2Cc2ccc(O[C@@H]3O[C@H](CO)[C@@H](O)[C@H](O)[C@H]3O)c(OC)c2)cc1OC [Arctiin] | -0.18724 ± 8.6e-05 | -0.203 ± 0.1 |
| O=c1cc(-c2ccc(O)cc2)oc2cc(O)c([C@@H]3O[C@H](CO)[C@@H](O)[C@H](O)[C@H]3O)c(O)c12 [Isovitexin] | 0.0409 | 0.0479 |
| C[C@H]1O[C@H](O[C@@H]2[C@@H](O)[C@H](OCCc3ccc(O)c(O)c3)O[C@H](CO[C@H]3OCC(O)(CO)[C@@H]3O)[C@H]2OC(=O)/C=C/c2ccc(O)c(O)c2)[C@@H](O)[C@@H](O)[C@@H]1O (stereo partly specified) [Forsythoside B] | 0.0465 | 0.076 |
| CC(C)=CC[C@H](O)/C(C)=C/CO[C@@H]1O[C@H](CO)[C@@H](O)[C@H](O)[C@H]1O [Rosiridin] | 0.096 | 0.104 |
| COc1ccc(-c2cc(=O)c3c(OC)c(OC)c(OC)c(OC)c3o2)cc1 [Tangeretin] | -0.13 | -0.0674 |
| C=C[C@H]1[C@H](O[C@@H]2O[C@H](CO)[C@@H](O)[C@H](O)[C@H]2O)OC=C2C(=O)OCC[C@]21O [Swertiamarin] | -0.0365 | -0.0353 |
| C[C@H](CCC(=O)O)[C@H]1CC[C@H]2[C@@H]3CC[C@@H]4C[C@H](O)CC[C@]4(C)[C@H]3C[C@H](O)[C@]12C [Deoxycholic acid] | -0.0363 | 0.0026 |
| C[C@H]1CC[C@@]2(OC1)O[C@H]1C[C@H]3[C@@H]4CC[C@@H]5C[C@@H](O)CC[C@]5(C)[C@H]4CC[C@]3(C)[C@H]1[C@@H]2C [Sarsasapogenin] | -0.068 | 0.0364 |
| Cc1nc(C)c(C)nc1C [Ligustrazine hydrochloride] | 0.0819 | 0.079 |
| C=C(C)[C@@H]1CC[C@]2(C(=O)O)CC[C@]3(C)[C@H](CC[C@@H]4[C@@]5(C)CC[C@H](O[C@@H]6OC[C@H](O)[C@H](O)[C@H]6O[C@@H]6O[C@@H](C)[C@H](O)[C@@H](O)[C@H]6O)[C@@](C)(CO)[C@@H]5CC[C@]43C)[C@@H]12 [Anemoside A3] | 0.0688 | 0.0291 |
| C[C@@H]1CC[C@@]2(OC1)O[C@H]1C[C@H]3[C@@H]4CC=C5C[C@@H](O)C[C@@H](O)[C@]5(C)[C@H]4CC[C@]3(C)[C@H]1[C@@H]2C [Ruscogenin] | -0.0127 | 0.181 |
| C[C@@]12C[C@H](c3ccoc3)O[C@@]13C[C@H](OC3=O)[C@H]1[C@H]2C[C@@H]2C[C@H]1C(=O)O2 [Diosbulbin B] | -0.0688 | 0.0545 |
| CC(/C=C/C=C(\C)C(=O)O[C@@H]1O[C@H](CO[C@@H]2O[C@H](CO)[C@@H](O)[C@H](O)[C@H]2O)[C@@H](O)[C@H](O)[C@H]1O)=C\C=C\C=C(C)\C=C\C=C(/C)C(=O)O[C@@H]1O[C@H](CO[C@@H]2O[C@H](CO)[C@@H](O)[C@H](O)[C@H]2O)[C@@H](O)[C@H](O)[C@H]1O [Crocin] | -0.0374 | 0.0109 |
| COc1cc2c(cc1OC)[C@@H](Cc1ccc(Oc3cc(C[C@@H]4c5cc(OC)c(OC)cc5CCN4C)ccc3O)cc1)N(C)CC2 [Dauricine] | -0.0332 | -0.294 |
| C=C1CCC[C@]2(C)C[C@]3(O)OC(=O)C(C)=C3C[C@@H]12 [Atractylenolide Ⅲ] | 0.0709 | 0.0176 |
| CC1(C)C=Cc2c(ccc3c2OC[C@@H](c2ccc(O)cc2O)C3)O1 [Glabridin] | -0.0493 | -0.0637 |
| N[C@@H](Cc1ccc(O)c(O)c1)C(=O)O [Levodopa] | 0.0328 | 0.0905 |
| C[C@@H]1O[C@@H](OC[C@H]2O[C@@H](OCCc3ccc(O)c(O)c3)[C@H](O)[C@@H](O[C@@H]3O[C@@H](C)[C@H](O)[C@@H](O)[C@H]3O)[C@@H]2OC(=O)/C=C/c2ccc(O)c(O)c2)[C@H](O)[C@H](O)[C@H]1O [Poliumoside] | 0.019 | 0.0718 |
| COc1ccc(-c2oc3c(CC=C(C)C)c(O[C@@H]4O[C@H](CO)[C@@H](O)[C@H](O)[C@H]4O)cc(O)c3c(=O)c2O[C@@H]2O[C@@H](C)[C@H](O)[C@@H](O)[C@H]2O)cc1 [Icarrin] | -0.0369 | 0.0409 |
| COc1cc2c(cc1O)CC[n+]1cc3c(OC)c(OC)ccc3cc1-2 [Jateorrhizine] | -0.216 | -0.189 |
